From the supplement of paper PMC9262897, “Low-cost anti-mycobacterial drug discovery using engineered E. coli” (Nature Communications, 2022)
Where a name gives a salt, the structure may show the parent alone. ± gives the standard deviation of the averaged measurements.

Legend:
Test in all cases: growth (OD600 after 10 h); higher = more growth (less inhibition)
[1] = test system: E. coli TESEC Alr+ wild-type control; settings: compound 0.1 mM; raw OD600 reference: median of DMSO wells 0.241, cell-free background 0.041
Procedure: (§1)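 TESEC Mtb Alr E. coli, or the Alr+ wild-type control, in 384-well plates with Prestwick library compounds at 0.1 mM and 1% DMSO, across arabinose induction levels of 1E3 to 1E7 nM. Growth is read as OD600 after 10 h at 37 °C in triplicate biological replicates.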

E. coli TESEC Mtb Alr [2] = settings: compound 0.1 mM
Procedure: as §1

E. coli TESEC Mtb Asd = settings: compound 0.1 mM
Procedure: (§2)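 TESEC E. coli strains in which the native enzyme is deleted and replaced by arabinose-inducible Mtb Asd, DapB, CysH or TrpD, each grown in its selective medium. Strains were screened against the Prestwick library at 0.1 mM and 1% DMSO in 384-well format at low and high arabinose induction. Growth is read as OD600 after 10 h in triplicate.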

E. coli TESEC Mtb DapB = settings: compound 0.1 mM
Procedure: as §2

[3] = test system: E. coli TESEC Alr+ wild-type control; settings: compound 0.1 mM; raw OD600 reference: median of DMSO wells 0.49, cell-free background 0.052
Procedure: (§3)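 TESEC Mtb Alr E. coli (ΔaraC ΔtolC ΔentC Δalr ΔdadX, arabinose-inducible Mtb Alr) or the Alr+ wild-type control strain, grown in defined M9-fructose medium without D-alanine in 96-well plates with Prestwick library compounds at 0.1 mM and 1% DMSO. Low Alr induction is 0.1 µM arabinose and high induction is 10 mM arabinose.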

E. coli TESEC Mtb Alr [4] = settings: compound 0.1 mM; remark: listed apart in the source
Procedure: as §3

[5] = arabinose 1000 nM, raw OD600 reference: median of DMSO wells 0.294, cell-free background 0.041
[6] = arabinose 10000 nM, raw OD600 reference: median of DMSO wells 0.264, cell-free background 0.041
[7] = arabinose 100000 nM, raw OD600 reference: median of DMSO wells 0.201, cell-free background 0.041
[8] = arabinose 1000000 nM, raw OD600 reference: median of DMSO wells 0.193, cell-free background 0.041
[9] = arabinose 10000000 nM, raw OD600 reference: median of DMSO wells 0.146, cell-free background 0.041
[10] = arabinose induction (level): High, raw OD600 reference: median of DMSO wells 0.331, cell-free background 0.041
[11] = arabinose induction (level): Low, raw OD600 reference: median of DMSO wells 0.417, cell-free background 0.041
[12] = arabinose induction (level): High, raw OD600 reference: median of DMSO wells […], cell-free background 0.041
[13] = arabinose induction (level): Low, raw OD600 reference: median of DMSO wells 0.227, cell-free background 0.041
[14] = arabinose 100 nM, raw OD600 reference: median of DMSO wells 0.413, cell-free background 0.052
[15] = arabinose 10000000 nM, raw OD600 reference: median of DMSO wells […], cell-free background 0.052

SMILES | growth [1] | growth (E. coli TESEC Mtb Alr [2]; [5]) | growth (E. coli TESEC Mtb Alr [2]; [6]) | growth (E. coli TESEC Mtb Alr [2]; [7]) | growth (E. coli TESEC Mtb Alr [2]; [8]) | growth (E. coli TESEC Mtb Alr [2]; [9]) | growth (E. coli TESEC Mtb Asd; [10]) | growth (E. coli TESEC Mtb Asd; [11]) | growth (E. coli TESEC Mtb DapB; [12]) | growth (E. coli TESEC Mtb DapB; [13]) | growth [3] | growth (E. coli TESEC Mtb Alr [4]; [14]) | growth (E. coli TESEC Mtb Alr [4]; [15])
CC(=O)OCC(=O)[C@@]1(O)CC[C@H]2[C@@H]3CCC4=CC(=O)CC[C@]4(C)[C@@]3(F)[C@@H](O)C[C@@]21C [Fludrocortisone acetate] | 0.188 ± 0.0026 | 0.235 ± 0.021 | 0.255 ± 0.012 | 0.141 ± 0.0083 | 0.1074 ± 0.0007 | 0.128 ± 0.0027 | 0.249 ± 0.066 | 0.37 ± 0.092 | 0.188 ± 0.014 | 0.242 ± 0.039 | 0.459 ± 0.028 | 0.401 ± 0.0079 | 0.229 ± 0.02
CC(C)(C#N)c1cc(Cn2cncn2)cc(C(C)(C)C#N)c1 [Anastrozole] | 0.222 ± 0.0057 | 0.274 ± 0.0032 | 0.272 ± 0.0071 | 0.194 ± 0.009 | 0.183 ± 0.0054 | 0.13 ± 0.0054 | 0.339 ± 0.033 | 0.384 ± 0.038 | 0.194 ± 0.011 | 0.214 ± 0.028 | 0.483 ± 0.03 | 0.409 ± 0.0048 | 0.321 ± 0.016
CO[C@@]1(NC(=O)C(C(=O)O)c2ccc(O)cc2)C(=O)N2C(C(=O)O)=C(CSc3nnnn3C)CO[C@@H]21 (stereo partly specified) [Moxalactam disodium salt] | 0.03947 ± 0.00038 | 0.0445 ± 0.0063 | 0.0401 ± 0.00064 | 0.039 ± 0.0013 | 0.03987 ± 0.00015 | 0.0393 ± 0.00046 | 0.0546 ± 0.0041 | 0.0559 ± 0.007 | 0.0504 ± 0.0038 | 0.0472 ± 0.001 | 0.04587 ± 5.8e-05 | 0.0472 ± 0.00072 | 0.056 ± 0.0067
CN1CCC(=C2c3ccccc3CCc3cccnc32)CC1 [Azatadine maleate] | 0.1961 ± 0.0017 | 0.271 ± 0.0097 | 0.256 ± 0.0041 | 0.178 ± 0.0055 | 0.18 ± 0.0037 | 0.132 ± 0.0041 | 0.209 ± 0.017 | 0.313 ± 0.045 | 0.18 ± 0.014 | 0.186 ± 0.018 | 0.59 ± 0.059 | 0.4 ± 0.013 | 0.338 ± 0.018
Nc1ccc(S(=O)(=O)Nc2nccs2)cc1 [Sulfathiazole] | 0.244 ± 0.013 | 0.275 ± 0.013 | 0.203 ± 0.0029 | 0.202 ± 0.029 | 0.125 ± 0.0031 | 0.142 ± 0.006 | 0.377 ± 0.045 | 0.384 ± 0.032 | 0.197 ± 0.012 | 0.199 ± 0.025 | 0.5194 ± 0.0026 | 0.422 ± 0.013 | 0.343 ± 0.02
Cc1ccc(/C(=C\CN2CCCC2)c2ccccn2)cc1 [Triprolidine hydrochloride] | 0.223 ± 0.0078 | 0.27 ± 0.014 | 0.257 ± 0.0035 | 0.213 ± 0.017 | 0.176 ± 0.0043 | 0.141 ± 0.005 | 0.264 ± 0.029 | 0.427 ± 0.05 | 0.165 ± 0.0066 | 0.214 ± 0.055 | 0.464 ± 0.026 | 0.41 ± 0.0077 | 0.368 ± 0.019
O=C(Nc1ccccc1)OCC(CN1CCCCC1)OC(=O)Nc1ccccc1 (stereo unspecified) [Diperodon hydrochloride] | 0.193 ± 0.0045 | 0.249 ± 0.0066 | 0.259 ± 0.0044 | 0.231 ± 0.037 | 0.0876 ± 0.0038 | 0.154 ± 0.0081 | 0.235 ± 0.019 | 0.345 ± 0.065 | 0.2 ± 0.0073 | 0.223 ± 0.038 | 0.405 ± 0.02 | 0.426 ± 0.0081 | 0.243 ± 0.028
